# Results filed as inconclusive are left out. Activity calls are given as the source filed them. Calls follow the shape of the dose curve; as a rule, active = well fitted activation curve with a large enough effect; inconclusive = small, poorly fitted or top-dose-only effect; inactive = flat fitted curve, though single readings scatter.
# Assay: qHTS assay to identify small molecule phospholipidosis (PLD) inducers (AID 1259344)
# Details: HepG2 phospholipidosis, LipidTOX Red imaging, 24 h; series mostly up to 38.3 µM
# Method in brief: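 Phospholipidosis is scored by imaging LipidTOX-stained pits in HepG2 cells exposed to compound for 24 h at 37 C; pit counts and integrated intensities per well and per cell serve as outputs.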
row,SMILES,outcome
1,CC(=O)NC(=O)c1ccccc1O,inactive
2,CCCc1nn(C)c2c(=O)[nH]c(-c3cc(S(=O)(=O)N4CCN(C)CC4)ccc3OCC)nc12,inactive
3,CN(C)C(=O)Oc1ccc[n+](C)c1,inactive
4,C[N+]12CCC(CC1)C(OC(=O)C(O)(c1ccccc1)c1ccccc1)C2 (stereo not drawn),inactive
5,NCCCC[C@H](N[C@@H](CCc1ccccc1)C(=O)O)C(=O)N1CCC[C@H]1C(=O)O,inactive
6,CC(=O)O[C@@]12CO[C@@H]1C[C@H](O)[C@@]1(C)C(=O)[C@H](O)C3=C(C)[C@@H](OC(=O)[C@H](O)[C@@H](NC(=O)OC(C)(C)C)c4ccccc4)C[C@@](O)([C@@H](OC(=O)c4ccccc4)[C@H]21)C3(C)C,inactive
7,COC(=O)C1=C(C)NC(C)=C(C(=O)OC(C)C)C1c1cccc2nonc12 (stereo not drawn),inactive
8,Nc1ccn([C@@H]2O[C@H](CO)[C@@H](O)C2(F)F)c(=O)n1,inactive
9,NC(=O)N1c2ccccc2CC(=O)c2ccccc21,inactive
10,CC(C)COC(=O)c1ccc(N)cc1,inactive
11,CC(COc1ccccc1)NN (stereo not drawn),inactive
12,CCCCCCCCCCOc1cc2c(=O)c(C(=O)OCC)c[nH]c2cc1OCC,inactive
13,C[N+]1(C)[C@@H]2CC(OC(=O)[C@H](CO)c3ccccc3)C[C@H]1[C@@H]1O[C@@H]12 (stereo partly drawn),inactive
14,CC(=O)Nc1ccc(OCC(O)CNC(C)C)cc1 (stereo not drawn),inactive
15,CN1CC(=O)N/C1=N/C(=O)Nc1cccc(Cl)c1,inactive
16,Cc1nc2ccc(CN(C)c3ccc(C(=O)N[C@@H](CCC(=O)O)C(=O)O)s3)cc2c(=O)[nH]1,inactive
17,CCCCc1nc(Cl)c(CO)n1Cc1ccc(-c2ccccc2-c2nn[nH]n2)cc1,inactive
18,O=[N+]([O-])c1ccc(/C=N\O)o1,inactive

# — PubChem BioAssay (Tox21)
